B1: GBRAPL2_151_7316 (protein)
chain: EWKEEALKALEEGAKAVEEFAKSLPESEELERTELELLAGGLDAYKALIEETDDEEEIRRLLKEAAELVEDAAEIAKKLGREEAAKKLEKIAKKLKELAE
B2: GBRAPL2_151_7314 (protein)
chain: SWKEEALKALEKGAKAIEEFAKSLPEEHELERTEAELLAGGMEAYRALIEETDDEEEIKRLLKEAAELVKDAAEIAKELGFEKEAKELEKIAKELEKLAK
B3: GBRAPL2_151_7321 (protein)
chain: SELEKLKKEAEKLLEELEKLVKELEKKKPEKSTEVETLLGGAEADLILAEEAEDPEEKRRFLLEAAELLADAFKLIAKVLGSEKAKKLAKEAEELAKKLA
B4: GBRAPL2_151_7308 (protein)
chain: SEKEKAIELLKKAAEAAEEAIKALSEDQELEKTEFELIAGGLEALAILIEEEDDEEKIKELVKRGAELVKDAAELAKKLGLEEQAKKLKEIAKELEKLSK
B5: GBRAPL2_151_7302 (protein)
chain: SWKEKIIKALEEAAKIAEEAVEKLSESQELEKTEFELIAGGLDALRALIEETDDEEEIRRLARRAAELTKDGAEIAKKLGLEEEAEKFEKRAKELEELAE
B6: GBRAPL2_151_7319 (protein)
chain: GELEELEKKLKELIKKLEKLLEKLKKEKPEYETEVSTLLGGAEADLLLAEEAEDPEEKRRFLAEAAELAADAFKLIAEVLGSEEAKKLAEEAKKLLEKLK
B7: GBRAPL2_128_7290 (protein)
chain: MKLVTIDVTIKNEEEYNLAVKVLKELAEKGSPKVADLADAARDMVEEAKKEGYNENVSVADILSEEDAEELKKLYEELAKKYGEEKVKSIIKLTIDDIPP
B8: GBRAPL2_151_7307 (protein)
chain: SRKEEAIRLLEEAARTAEEAVEALPESKELEKTELELLAGGLDALAILVEEEDDEEKVRELVKEGAELTEDAARLARELGLEEQARRLEELSRRLKELAE
B9: GBRAPL2_151_7318 (protein)
chain: EELEELLKRLKKLAEKLAKLAEELAKEDPEHATEVETLVGGVEADIILAEEEEDEEEKRRHLLRAAELAADAAKLIAEVLKKEEAKKLAEEAKELAEKLK
B10: GBRAPL2_151_7303 (protein)
chain: GWKEEAIKALEEAAKAAEEAAKALSPEHELERTELELLAGGFEADAILIEETDDEEEIKRLVKEAAEMAKDAAKLAKKLGLEKEAKKLEKIAEKLKKLAE
B11: GBRAPL2_151_7311 (protein)
chain: DLKEKAVKALEEAAKALEELAEKLSEEQELEKTEIELLAGGMDAYAILVEETEDEEEIKRIVKDAAELVEDAAKIAKELGLEEDAKKLKEIAKKLKELAK
B12: GBRAPL2_151_7317 (protein)
chain: SELEKLLKELKALAEELWKLAEELAKKDPSVATEVETLVGGVEADIILAEEEEDPEEKRKHLLEAAKLAKDAAELIAEVLKSEKAKKLAEKAKKLAEKLK
B13: GBRAPL2_128_7295 (protein)
chain: MKIVEIDIDIKNEEEAELVKEIFKEIAEKSSPEIKKLMDAAIDMVESLKEDGYDEKGTVVDILSKEDAEELKKLYEEEAEKYGKEKVEKIIKLEISDIPP
B14: GBRAPL2_128_7296 (protein)
chain: MKIVEIDIDVENEEEAELVLEILEEISKKSSPEVKKLMDAAKDMVESLKEDGYDEKATVVDILSEEDAKELEELYKEEAKKYGEEKVKKIIKLEIDEIPP
B15: GBRAPL2_128_7294 (protein)
chain: MKIVEIDLDIKNEEEANLAKEILKEIAAKSSEKVKDLMDAAIDMVESLEEDGYDEKATVVDVLSEEDAEELKKLYEEEAKKYGEEKVNKIIKLEISDIPP
B16: GBRAPL2_151_7320 (protein)
chain: EELEELERRARELLEELEELVKELEEKKPEHSTEVETLVGGAEADLLLAEEAEDPEEKRRFLLEAAKLIRDAFELIAKILGSERAKELAEEAKELAKELE
B17: GBRAPL2_151_7300 (protein)
chain: EWKEEAIKALEEAAKIAEEAVEKLDESQELEKTEFELIAGGLDALKALIEETDDEEKIREYVKRGAELVKDAAKIAKELGLEEEAKKFEKLAKKLEELSK
B18: GBRAPL2_128_7293 (protein)
chain: MKIVEVDIEIKNEEEAEKVKAAFDEIAERGSPAVAKLADAAKDMAESLLEDGFDEKGTVVDVLSDEDAAELRELYEELAKEYGEEFMNENIKLTIDDIPP
B19: GBRAPL2_128_7291 (protein)
chain: MKLVEISVKVENEEEYELAKKVLSDIAEKSSPEVAKLADAARDMLEENKEEGYNVGVTVADILSEEQAEELRKLFEEVAKEYGKEKVEKIIELTVDDLPP
B20: GBRAPL2_151_7309 (protein)
chain: KLKEEVIEALERAAEAVEKAAEKLSPEQELERTELELIAGGMEAYAALVEETEDEEKIKEITRRAAEMVRDAAEIAKELGLEEEAKELEEIAKELEELAA
B21: GBRAPL2_151_7306 (protein)
chain: SKKEKAIELLKEAAKTAEEAVKKLSEEQELEKTELELIAGGLEALAILVEETDDEEKIKKLVKEAAELVEDAAKLAEELGLEEEAKKLKELAKELKKLAE
B22: GBRAPL2_128_7297 (protein)
chain: MKLVEIDIDINNEEEAKLVIEVLEEIAKEGSEEVKKLAEAAKDLAESLAEEGYGEKGTVVDILSEEDAKELKELYEKLSKKYGKEKIEKRIKLEVDDIPP
B23: GBRAPL2_128_7299 (protein)
chain: MKLVEIDITIENKEEAELVKKILEEIAKKGSEEVKKLADAAKDLAETLAEEGYGEKGTVVDILSDEDAEELKKLYEELAEKYGKEKVEKRIKLEVDDIPP
B24: GBRAPL2_151_7315 (protein)
chain: SWKEEALKALEEAAEAIEEAAKKLPPEHELERTELELLAGGMDAYKALIEETDDEEEIKRLLKEAAELVKEAAEIMKKLGFEEEAKKLEKIAKELEKLAK
B25: GBRAPL2_151_7305 (protein)
chain: SEKEKAIELLEEAAKAAEEAIKKLSEEQELAKTEFELIAGGLEALAILVEETDDEEEIKRLIKEAAELTEDAAKLAEELGLEEEAKKLKEISKELKKLAE
B26: GBRAPL2_151_7301 (protein)
chain: SWKEEAIKALEEAAKIAEEAVEKLSEEQELEKTEFELIAGGMDALKALIEETDDEELIKKYVERGAELVKDAAEIAKELGLEELAKKFEKLAKELEKLSK
B27: GBRAPL2_151_7313 (protein)
chain: GWKEEALKALKEAAEAIEKAAEALPPEHELERTELELLAGGMDAYRALVEETDDREEIKRLLKDAAELVKDAAEIMEKLGKEEAAKKLKKIAEKLKKLAE
B28: GBRAPL2_128_7298 (protein)
chain: MKLVEIDIDIENEEEAKLVLEILDEIAKRGSPEVKKLADAAKDLAESLAESGYGEKGTVVDILSEEDAEELKKLYEELAKEYGEEKVKKRIKLEVDDIPP
B29: GBRAPL2_128_7292 (protein)
chain: MKLVEIDLDIKNEEEYELAKKVLTELARESSPAVADLANAALDMVEEAKKDGFKDKYVVADVLSPEDAAELEALFNRLAERYGAEKVRKVIQLEVSDIPP
B30: GBRAPL2_151_7304 (protein)
chain: GWKEEAIKALEKAAKAAEEAAAALPESQELERTELELLAGGFEADAILIEETDDEEEIKRLVKEAAERAEDAAKLAKKLGLEEQAKKLEKIAKELKKLAK
B31: GBRAPL2_151_7312 (protein)
chain: SLKEKAVEKLKEAAELVEEAAKALPESQELERTELELIAGGMDADAILIEETEDEEEIKKIIKESAERVEDAAKIAKKLGLEELAKKLEEKAKELKKLAE
B32: GBRAPL2_151_7310 (protein)
chain: ELKEKVVKALKEAAKALEELAELLSPEHELEKTEIELIAGGMDAYAALVEETEDEEKIKEITKEAAELVEDAAKIAKELGLEEQAKKLEEIAKKLKELAA

Biological target: GABARAPL2, P60520
Sequence (P60520 whole entry, the tested form may be a part): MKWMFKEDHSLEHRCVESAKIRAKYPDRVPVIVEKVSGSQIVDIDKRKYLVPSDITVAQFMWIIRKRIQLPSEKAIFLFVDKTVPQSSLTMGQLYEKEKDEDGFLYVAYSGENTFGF
Test: median log2 fold change of GCK-ALFA target abundance (FLAG IP / Myc IP barcode read proportion) (log2 ratio); each designed protein is fused to an ALFA-tag nanobody in HEK293 cells to bring the named protein to FLAG-tagged glucokinase (GCK); Myc marks an untargeted standard; higher = target protein stabilised (more abundant)
Conditions: target protein: 3xFLAG-MCP-GCK-ALFA reporter; HEK293 landing pad (RPLP)
Outline: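 An ALFA-nanobody-fused binder library was recombined into HEK293 landing-pad cells and induced with 2 μg mL^−1 doxycycline. Cells were transfected with a plasmid expressing a FLAG-tagged target and a Myc-tagged standard. After 48 h, lysates underwent anti-FLAG and anti-Myc immunoprecipitation, and circular RNA barcodes were reverse transcribed, amplified and sequenced. Target abundance is the per-binder median log2 ratio of FLAG to Myc barcode read proportions. Barcodes needed ≥10^−7 proportion in both replicates, binders ≥3 barcodes per replicate, and a 10^−6 pseudocount was added; the two replicates were pooled.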

| Binder | median log2 fold change |
| --- | --- |
| B1 | 0.266 |
| B2 | 0.164 |
| B3 | 0.168 |
| B4 | 0.202 |
| B5 | 0.2 |
| B6 | 0.141 |
| B7 | -0.128 |
| B8 | -0.403 |
| B9 | 0.242 |
| B10 | 0.179 |
| B11 | -0.0443 |
| B12 | 0.0623 |
| B13 | -0.663 |
| B14 | -0.305 |
| B15 | 0.042 |
| B16 | 0.183 |

| Binder | median log2 fold change |
| --- | --- |
| B17 | 0.271 |
| B18 | -0.421 |
| B19 | 0.0557 |
| B20 | 0.0437 |
| B21 | 0.123 |
| B22 | -0.194 |
| B23 | -0.468 |
| B24 | -0.126 |
| B25 | -0.356 |
| B26 | 0.0733 |
| B27 | -0.0822 |
| B28 | -0.397 |
| B29 | -0.166 |
| B30 | 0.0343 |
| B31 | 0.307 |
| B32 | 0.111 |
